Experimental data: PubChem BioAssay (EPA / NIEHS)
Where “and” joins values, the source holds several entries; their conditions need not be identical. Equal entries are not always repeated. A structure can be active in one record and inactive in another. Calls of active or inactive are those of the source. Rule for the calls: active = hit-call score of the fitted dose curve at least 0.9, where 1 is the maximum; inactive = score below 0.9.

What was measured:
[1] = read-out: Human Leukocyte Antigen - DR isotype (HLADR), HLA-DRA (gene 3122); assay: BSK_BE3C_HLADR: BioMAP Diversity Plus: BE3C Assay for Human Leukocyte Antigen - DR isotype (HLADR) Biomarker Activity (AID 2283032); details: primary human bronchial epithelial cells; actives raise or lower the signal
Summary of the method: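 Signal came from an ELISA for HLA-DR in human bronchial epithelial primary cells harvested 24 h after treatment; gain- and loss-of-signal fitting used DMSO controls as reference.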

[2] = read-out: Vascular cell adhesion molecule 1 (VCAM1), VCAM1 (gene 7412); assay: BSK_4H_VCAM1: BioMAP Diversity Plus: 4H Assay for Vascular cell adhesion molecule 1 (VCAM1) Biomarker Activity (AID 2283033); details: primary human endothelial cells (HUVEC); actives raise or lower the signal
Summary of the method: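 Endpoint derived from bidirectional fitting against DMSO controls of VCAM-1 ELISA signal in umbilical vein endothelial cells sampled at 24 h following treatment.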

[3] = read-out: Interferon-gamma inducible Protein 10 (IP10), CXCL10 (gene 3627); assay: BSK_BE3C_IP10: BioMAP Diversity Plus: BE3C Assay for Interferon-gamma inducible Protein 10 (IP10) Biomarker Activity (AID 2283034); details: primary human bronchial epithelial cells; actives raise or lower the signal
Summary of the method: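 Using primary human bronchial epithelial cultures, the assay captures IP-10 by ELISA one day (24 h) after exposure. Parallel SRB staining of total protein flags overt cytotoxicity. Fits run bidirectionally relative to DMSO.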

[4] = read-out: Monokine induced gamma interferon (MIG), CXCL9 (gene 4283); assay: BSK_BE3C_MIG: BioMAP Diversity Plus: BE3C Assay for Monokine induced gamma interferon (MIG) Biomarker Activity (AID 2283035); details: primary human bronchial epithelial cells; actives raise or lower the signal;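 note: MIG protein measured by ELISA in BE3C cultures after 24 h of dosing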
Summary of the method: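 ELISA read-out of MIG in human lung bronchial epithelial primary cultures, 24 h post-dosing. Bidirectional curve fit vs DMSO baseline.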

[5] = read-out: Transforming growth factor beta 1 (TGFb1), TGFB1 (gene 7040); assay: BSK_BE3C_TGFb1: BioMAP Diversity Plus: BE3C Assay for Transforming growth factor beta 1 (TGFb1) Biomarker Activity (AID 2283036;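 note: TGF-b1 protein level measured by ELISA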); details: primary human bronchial epithelial cells; actives raise or lower the signal
Summary of the method: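 In this human primary bronchial epithelial system, an ELISA quantified TGF-b1 one day after dosing. Endpoint changes in either direction were fitted relative to DMSO.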

[6] = read-out: Plasminogen activator inhibitor-1 (PAI1), SERPINE1 (gene 5054); assay: BSK_BE3C_PAI1: BioMAP Diversity Plus: BE3C Assay for Plasminogen activator inhibitor-1 (PAI1) Biomarker Activity (AID 2283037); details: primary human bronchial epithelial cells; actives raise or lower the signal
Summary of the method: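 PAI-1 biomarker levels in treated human bronchial epithelial cells are determined by ELISA at 24 h. Both increases and decreases relative to DMSO are fitted.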

[7] = read-out: Urokinase-type plasminogen activator receptor (uPAR), PLAUR (gene 5329); assay: BSK_BE3C_uPAR: BioMAP Diversity Plus: BE3C Assay for Urokinase-type plasminogen activator receptor (uPAR) Biomarker Activity (AID 2283039); details: primary human bronchial epithelial cells; actives raise or lower the signal;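 note: uPAR protein level measured by ELISA on the cells; cells exposed to compound for one day before measurement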
Summary of the method: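 A uPAR ELISA serves as the readout, taken 24 h after treating primary human bronchial epithelial cells. Responses in either direction are fitted against DMSO, which defines baseline activity.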

[8] = read-out: Interleukin-6 (IL6), IL6 (gene 3569); assay: BSK_CASM3C_IL6: BioMAP Diversity Plus: CASM3C Assay for Interleukin-6 (IL6) Biomarker Activity for (AID 2283040); details: primary human coronary artery smooth muscle cells; actives raise or lower the signal
[9] = read-out: Tissue plasminogen activator (tPA), PLAT (gene 5327); assay: BSK_BE3C_tPA: BioMAP Diversity Plus: BE3C Assay for Tissue plasminogen activator (tPA) Biomarker Activity (AID 2283041); details: primary human bronchial epithelial cells; actives raise or lower the signal;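 note: tPA level quantified by ELISA one day after compound addition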
Summary of the method: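 Bidirectional curve fitting relative to DMSO defined activity, with tPA detected by ELISA in chemically treated human bronchial epithelial primary cells at 24 hours.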

[10] = read-out: Interleukin-8 (IL8), CXCL8 (gene 3576); assay: BSK_CASM3C_IL8: BioMAP Diversity Plus: CASM3C Assay for Interleukin-8 (IL8) Biomarker Activity (AID 2283042); details: primary human coronary artery smooth muscle cells; actives raise or lower the signal;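 note: IL-8 protein level quantified by ELISA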
[11] = read-out: Human Leukocyte Antigen - DR isotype (HLADR), HLA-DRA (gene 3122); assay: BSK_CASM3C_HLADR: BioMAP Diversity Plus: CASM3C Assay for Human Leukocyte Antigen - DR isotype (HLADR) Biomarker Activity (AID 2283043); details: primary human coronary artery smooth muscle cells; actives raise or lower the signal;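 note: cell-surface HLA-DR protein level quantified by ELISA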
[12] = read-out: Macrophage colony-stimulating factor (MCSF), CSF1 (gene 1435); assay: BSK_CASM3C_MCSF: BioMAP Diversity Plus: CASM3C Assay for Macrophage colony-stimulating factor (MCSF) Biomarker Activity (AID 2283044); details: primary human coronary artery smooth muscle cells; actives raise or lower the signal;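 note: M-CSF protein amount quantified by ELISA after 24 h exposure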
[13] = read-out: Low-density lipoprotein receptor (LDLR), LDLR (gene 3949); assay: BSK_CASM3C_LDLR: BioMAP Diversity Plus: CASM3C Assay for Low-density lipoprotein receptor (LDLR) Biomarker Activity (AID 2283045); details: primary human coronary artery smooth muscle cells; actives raise or lower the signal;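 note: LDLR protein level on the cell surface quantified by ELISA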
[14] = read-out: Monocyte Chemoattractant Protein-1 (MCP1), CCL2 (gene 6347); assay: BSK_CASM3C_MCP1: BioMAP Diversity Plus: CASM3C Assay for Monocyte Chemoattractant Protein-1 (MCP1) Biomarker Activity (AID 2283046); details: primary human coronary artery smooth muscle cells; actives raise or lower the signal;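 note: MCP-1 level quantified by ELISA 24 h after dosing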
[15] = BSK_CASM3C_Proliferation: Cell Proliferation Assessment in the BioMAP Diversity Plus: CASM3C Assay (AID 2283047); details: primary human coronary artery smooth muscle cells;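 note: sulforhodamine B total protein stain as relative cell number at 560 nm; sub-confluent cells exposed 48 h before staining; fitted both ways against DMSO so gain or loss of cell number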
[16] = read-out: Monokine induced gamma interferon (MIG), CXCL9 (gene 4283); assay: BSK_CASM3C_MIG: BioMAP Diversity Plus: CASM3C Assay for Monokine induced gamma interferon (MIG) Biomarker Activity (AID 2283048); details: primary human coronary artery smooth muscle cells; actives raise or lower the signal;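 note: MIG protein level measured by ELISA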
[17] = read-out: serum amyloid A (SAA), SAA1 (gene 6288); assay: BSK_CASM3C_SAA: BioMAP Diversity Plus: CASM3C Assay for serum amyloid A (SAA) Biomarker Activity (AID 2283049); details: primary human coronary artery smooth muscle cells; actives raise or lower the signal;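 note: SAA protein level quantified by ELISA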
[18] = BSK_CASM3C_SRB: Viability Assessment in the BioMAP Diversity Plus: CASM3C Assay (AID 2283050); details: primary human coronary artery smooth muscle cells;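 note: cells exposed to compound for 24 h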
[19] = read-out: Thrombomodulin, THBD (gene 7056); assay: BSK_CASM3C_Thrombomodulin: BioMAP Diversity Plus: CASM3C Assay for Thrombomodulin Biomarker Activity (AID 2283051); details: primary human coronary artery smooth muscle cells; actives raise or lower the signal;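 note: thrombomodulin protein level measured by ELISA 24 h after dosing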
[20] = read-out: urokinase plasminogen activator (uPA), PLAU (gene 5328); assay: BSK_BE3C_uPA: BioMAP Diversity Plus: BE3C Assay for urokinase plasminogen activator (uPA) Biomarker Activity (AID 2283038); details: primary human bronchial epithelial cells; actives raise or lower the signal;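 note: uPA protein level quantified by ELISA in cell cultures; uPA read one day after compound addition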
Summary of the method: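 Primary human bronchial epithelial cells, uPA measured by ELISA 24 h after dosing. Bidirectional change relative to DMSO; cytotoxicity checked in parallel cultures by sulforhodamine B total-protein staining.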

Measured: AC50

C[C@@H]1CCN(C(=O)[C@H](CCCN=C(N)N)NS(=O)(=O)c2cccc3c2NC[C@H](C)C3)[C@@H](C(=O)O)C1
not listed: [20]
inactive: all other assays above

C=C(C)[C@H]1CC=C(C)C(=O)C1
not listed: [20]
inactive: all other assays above

c1ccc2cc(Nc3ccc(Nc4ccc5ccccc5c4)cc3)ccc2c1
not listed: [20]
inactive: all other assays above

CC=Cc1ccc(OCC)c(O)c1
inactive: all assays above

C=C(C)C(=O)OCCOCCOCCOCCOC(=O)C(=C)C
active: [11] 1.44 µM
not listed: [20]
inactive: all other assays above

CCOC(=O)C(C#N)=C(c1ccccc1)c1ccccc1
active: [2] 36.9 µM | [15] 12.8 µM and 3.97 µM | [19] 13.7 µM
inactive: [1] | [2] | [3] | [4] | [6] | [7] | [8] | [9] | [10] | [11] | [12] | [13] | [14] | [16] | [17] | [18] | [19]
